Experimental data published in paper PMC5540273 (PLoS ONE, 2017).

Tests used:
Settings in all cases: concentration: 1 μM,replicates: in singlicate; n = 1
CLK2 = test system: CLK2
CLK3 = test system: CLK3
CLK4 = test system: CLK4
CSF1R-autoinhibited = test system: CSF1R-autoinhibited
CSF1R = test system: CSF1R
CSK = test system: CSK
CSNK1A1L = test system: CSNK1A1L
CSNK1A1 = test system: CSNK1A1
CSNK1D = test system: CSNK1D
CSNK1E = test system: CSNK1E
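Also: KINOMEscan kinase panel screen.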

Structure (SMILES) | %Inh (CLK2) [%] | %Inh (CLK3) [%] | %Inh (CLK4) [%] | %Inh (CSF1R-autoinhibited) [%] | %Inh (CSF1R) [%] | %Inh (CSK) [%] | %Inh (CSNK1A1L) [%] | %Inh (CSNK1A1) [%] | %Inh (CSNK1D) [%] | %Inh (CSNK1E) [%]
Cc1cccc2c(-c3ccncc3)c(-c3ccc(F)cc3)nn12.Cl [GW461487] | 0 | 3 | 0 | 4 | 0 | 0 | 22 | 51 | 93.3 | 84
FC(F)(F)c1cc(Br)cc(Nc2nccc(-c3cnn4ncccc34)n2)c1 [GW810578] | 95.6 | 79 | 85 | 0 | 61 | 17 | 68 | 58 | 91.9 | 75
Cl.Nc1n[nH]c2cc(-c3ccccn3)ccc12 [GSK2189892] | 0 | 18 | 31 | 0 | 8 | 0 | 0 | 0 | 0 | 21
O=C(Nc1n[nH]c2cc(-c3ccco3)ccc12)C1CC1 [SB-737447] | 22 | 19 | 0 | 0 | 0 | 10 | 0 | 18 | 0 | 0
CC(=O)Nc1nc2cnc(Nc3cc(NC(=O)c4cccc(CC(C)(C)C#N)c4)ccc3C)nc2s1 | 0 | 0 | 7 | 28 | 99.7 | 7 | 11 | 31 | 6 | 0
CCn1c(-c2nonc2N)nc2cncc(CNC3CCNCC3)c21.Cl [SB-747651] | 17 | 7 | 56 | 0 | 10 | 0 | 19 | 0 | 26 | 21
Cn1ccc2ncnc(Oc3ccc(NC(=O)Nc4cc(C(C)(C)C)on4)c(Cl)c3)c21 | 95.1 | 0 | 10 | 43 | 100 | 0 | 15 | 6 | 6 | 0
Cl.c1ccc(Oc2ccc(Nc3ccnc4cc(-c5ccc(CN6CCNCC6)o5)ccc34)cc2)nc1 [GW567142] | 0 | 15 | 0 | 0 | 43 | 72 | 0 | 0 | 16 | 40
COc1cc2nccc(Nc3ccc(Oc4ccccc4)cc3)c2cc1OC.Cl [GI261656] | 0 | 0 | 0 | 26 | 14 | 91.9 | 0 | 0 | 0 | 41
COc1cccc(CNC(=O)NC2CCN(c3ccnc(Nc4cc(OC)c(OC)c(OC)c4)n3)C2)c1 (stereo not drawn) [GSK1379765] | 0 | 0 | 16 | 29 | 15 | 20 | 16 | 0 | 14 | 18
CNC(=O)c1ccccc1Nc1nc(Nc2cccc(CS(C)(=O)=O)c2)ncc1C.O=CO [GSK1520489] | 94.6 | 86 | 98.9 | 90 | 99.8 | 95.1 | 63 | 46 | 25 | 20
CN(c1ccc2c(c1)nc(NCc1ccc(F)cc1)n2C)c1ccnc(Nc2ccc(CS(C)(=O)=O)cc2)n1.Cl [GW813244] | 46 | 0 | 17 | 62 | 100 | 0 | 5 | 28 | 10 | 0
O=C(NCC1CC1)c1ccc(-c2cc(C(=O)NC3CC3)ccc2F)cc1 [GW810445] | 15 | 0 | 0 | 8 | 0 | 0 | 0 | 0 | 0 | 0
Cc1ccn2nc(-c3ccc(F)cc3)c(-c3ccncc3)c2c1.Cl [GW457859] | 0 | 1 | 55 | 25 | 9 | 0 | 35 | 92.5 | 96.3 | 99.6
O=C(Nc1cccc(C(F)(F)F)c1)c1cccc(Oc2ccc3nccn3n2)c1 | 0 | 0 | 4 | 16 | 100 | 0 | 0 | 0 | 11 | 0
